Inconclusive results are not listed. Active and inactive are the calls of the source. No rule for the calls is given here.
target: Histone-lysine N-methyltransferase 2A (Homo sapiens) (UniProt Q03164); experiment: Inhibitor SAR for Compounds Targeting the Menin-MLL Interaction in MLL Related Leukemias: Competition With Fluorescein Labeled MLL-derived Peptide; settings: Menin-MLL fluorescein peptide fluorescence polarization competition
From the text: qHTS Assay for Inhibitors Targeting the Menin-MLL Interaction in MLL Related Leukemias NIH Chemical Genomics Center [NCGC] NIH Molecular Libraries Probe Centers Network [MLPCN] MLPCN Grant: MH084875-01A1 Assay Submitter (PI): Jolanta Grembecka, Tomasz Cierpicki, University of Virginia Translocations of the MLL (Mixed Lineage Leukemia) gene are frequently found in human leukemias affecting both children and adults. Fusion of MLL to one of more than 60 genes results in generation of oncogenic proteins upregulating Hox genes, which are vital to blood cell development. Patients harboring fusion of the MLL gene suffer from aggressive leukemias and respond poorly to available therapies. All of the oncogenic fusion proteins have a preserved N-terminal fragment of MLL that has been identified to interact with menin. It has been recently discovered that association with menin is critical to the leukemogenic activity of the MLL fusion oncoproteins. Selective targeting of the menin-MLL interaction could provide an attractive therapeutic approach to develop novel drugs for MLL-related leukemias. Small molecules blocking the menin-MLL interaction should reverse the oncogenic potential of MLL fusion proteins. We have developed and optimized a fluorescence polarization-based assay for the identification of Menin-MLL inhibitors. The assay was run employing two different MLL-derived peptides. The present assay uses a 12 amino acid peptide labeled with fluorescein at its N-terminus. This peptide consists of the menin high affinity binding motif from MLL and is potently bound by menin. Another peptide with a mutated sequence, labeled with Texas Red, was used in parallel as a less stringent screen for inhibitors. The present assay was run to characterize initial structure activity relationships.
The Menin protein, the MLL-wild type (w.t.) derived peptide (N-terminal 12 amino acids), the MLL-derived peptide labeled with Texas Red and the MLL-w.t. peptide labeled with Fluorescein were kindly supplied by laboratory of Dr. Jolanta Grembecka, University of Virginia. All protein and peptide solutions were stored in single use aliquots at -80C. The Eu3+ Cyrptate-conjugated mouse monoclonal antibody anti-6 Histidine (Eu3+-AB) and the Streptavidin-XL665 conjugate (XL665) were purchased from Cisbio International (Bedford, MA). All antibody and XL665 conjugate solution stocks were stored in single use aliquots at -20C. The Buffer components for all assays were purchased from Sigma-Aldrich (St. Louis, MO) and Invitrogen (Carlsbad, CA). FP Assay Reagents: 1. FP reaction buffer: 50 mM Tris-HCl pH 7.5, 50 mM NaCl, 1mM DTT. Before use, 0.05% BSA is added. 2. Menin protein, MLL-w.t. labeled with fluorescein, MLL-mutant peptide labeled with texas red. Stored in singe use aliquots at -80C. 3. MLL-w.t. unlabeled peptide as positive control: 10 uM final in FP buffer. FP Assay Procedure: 1. Prepare Menin at 200 nM, MLL-w.t.-fluorescein at 25 nM, and MLL-mutant-texas red at 50 nM mixture in FP buffer. 2. Prepare Menin at 200 nM, MLL-w.t.-fluorescein at 25 nM, MLL-mutant-texas red at 50 nM, and 10 uM MLL-w.t. unlabeled mixture in FP buffer. 3. Prepare MLL-w.t.-fluorescein at 25 nM and MLL-mutant-texas red at 50 nM mixture in FP buffer. 3. Dispense 4 ul per well of reagent in step 1 in columns 2, 4 - 48 in a black 1536 well plate, dispense 4 ul per well of reagents from steps 2 and 3 in columns 1 and 3 respectively. Incubate plate at ambient for 15 minutes. 4. Transfer 23 nl per well of compound to plate and incubate at ambient for 1 hr. 5. Read fluorescence polarization for each label using the PerkinElmer Envision. Envision protocol for fluorescein: FITC FP Dual Enh Mirror, Excitation filter 480, Emission filter (1) P-pol 535, Emission filter (2) S-pol 535 Envision protocol for texas red: FP Dual Enh Mirror, Excitation filter 555, Emission filter (1) P-pol 632, Emission filter (2) S-pol 632

Histone-lysine N-methyltransferase 2A (Homo sapiens), sequence (Q03164 whole entry, looked up, the tested form may be a part): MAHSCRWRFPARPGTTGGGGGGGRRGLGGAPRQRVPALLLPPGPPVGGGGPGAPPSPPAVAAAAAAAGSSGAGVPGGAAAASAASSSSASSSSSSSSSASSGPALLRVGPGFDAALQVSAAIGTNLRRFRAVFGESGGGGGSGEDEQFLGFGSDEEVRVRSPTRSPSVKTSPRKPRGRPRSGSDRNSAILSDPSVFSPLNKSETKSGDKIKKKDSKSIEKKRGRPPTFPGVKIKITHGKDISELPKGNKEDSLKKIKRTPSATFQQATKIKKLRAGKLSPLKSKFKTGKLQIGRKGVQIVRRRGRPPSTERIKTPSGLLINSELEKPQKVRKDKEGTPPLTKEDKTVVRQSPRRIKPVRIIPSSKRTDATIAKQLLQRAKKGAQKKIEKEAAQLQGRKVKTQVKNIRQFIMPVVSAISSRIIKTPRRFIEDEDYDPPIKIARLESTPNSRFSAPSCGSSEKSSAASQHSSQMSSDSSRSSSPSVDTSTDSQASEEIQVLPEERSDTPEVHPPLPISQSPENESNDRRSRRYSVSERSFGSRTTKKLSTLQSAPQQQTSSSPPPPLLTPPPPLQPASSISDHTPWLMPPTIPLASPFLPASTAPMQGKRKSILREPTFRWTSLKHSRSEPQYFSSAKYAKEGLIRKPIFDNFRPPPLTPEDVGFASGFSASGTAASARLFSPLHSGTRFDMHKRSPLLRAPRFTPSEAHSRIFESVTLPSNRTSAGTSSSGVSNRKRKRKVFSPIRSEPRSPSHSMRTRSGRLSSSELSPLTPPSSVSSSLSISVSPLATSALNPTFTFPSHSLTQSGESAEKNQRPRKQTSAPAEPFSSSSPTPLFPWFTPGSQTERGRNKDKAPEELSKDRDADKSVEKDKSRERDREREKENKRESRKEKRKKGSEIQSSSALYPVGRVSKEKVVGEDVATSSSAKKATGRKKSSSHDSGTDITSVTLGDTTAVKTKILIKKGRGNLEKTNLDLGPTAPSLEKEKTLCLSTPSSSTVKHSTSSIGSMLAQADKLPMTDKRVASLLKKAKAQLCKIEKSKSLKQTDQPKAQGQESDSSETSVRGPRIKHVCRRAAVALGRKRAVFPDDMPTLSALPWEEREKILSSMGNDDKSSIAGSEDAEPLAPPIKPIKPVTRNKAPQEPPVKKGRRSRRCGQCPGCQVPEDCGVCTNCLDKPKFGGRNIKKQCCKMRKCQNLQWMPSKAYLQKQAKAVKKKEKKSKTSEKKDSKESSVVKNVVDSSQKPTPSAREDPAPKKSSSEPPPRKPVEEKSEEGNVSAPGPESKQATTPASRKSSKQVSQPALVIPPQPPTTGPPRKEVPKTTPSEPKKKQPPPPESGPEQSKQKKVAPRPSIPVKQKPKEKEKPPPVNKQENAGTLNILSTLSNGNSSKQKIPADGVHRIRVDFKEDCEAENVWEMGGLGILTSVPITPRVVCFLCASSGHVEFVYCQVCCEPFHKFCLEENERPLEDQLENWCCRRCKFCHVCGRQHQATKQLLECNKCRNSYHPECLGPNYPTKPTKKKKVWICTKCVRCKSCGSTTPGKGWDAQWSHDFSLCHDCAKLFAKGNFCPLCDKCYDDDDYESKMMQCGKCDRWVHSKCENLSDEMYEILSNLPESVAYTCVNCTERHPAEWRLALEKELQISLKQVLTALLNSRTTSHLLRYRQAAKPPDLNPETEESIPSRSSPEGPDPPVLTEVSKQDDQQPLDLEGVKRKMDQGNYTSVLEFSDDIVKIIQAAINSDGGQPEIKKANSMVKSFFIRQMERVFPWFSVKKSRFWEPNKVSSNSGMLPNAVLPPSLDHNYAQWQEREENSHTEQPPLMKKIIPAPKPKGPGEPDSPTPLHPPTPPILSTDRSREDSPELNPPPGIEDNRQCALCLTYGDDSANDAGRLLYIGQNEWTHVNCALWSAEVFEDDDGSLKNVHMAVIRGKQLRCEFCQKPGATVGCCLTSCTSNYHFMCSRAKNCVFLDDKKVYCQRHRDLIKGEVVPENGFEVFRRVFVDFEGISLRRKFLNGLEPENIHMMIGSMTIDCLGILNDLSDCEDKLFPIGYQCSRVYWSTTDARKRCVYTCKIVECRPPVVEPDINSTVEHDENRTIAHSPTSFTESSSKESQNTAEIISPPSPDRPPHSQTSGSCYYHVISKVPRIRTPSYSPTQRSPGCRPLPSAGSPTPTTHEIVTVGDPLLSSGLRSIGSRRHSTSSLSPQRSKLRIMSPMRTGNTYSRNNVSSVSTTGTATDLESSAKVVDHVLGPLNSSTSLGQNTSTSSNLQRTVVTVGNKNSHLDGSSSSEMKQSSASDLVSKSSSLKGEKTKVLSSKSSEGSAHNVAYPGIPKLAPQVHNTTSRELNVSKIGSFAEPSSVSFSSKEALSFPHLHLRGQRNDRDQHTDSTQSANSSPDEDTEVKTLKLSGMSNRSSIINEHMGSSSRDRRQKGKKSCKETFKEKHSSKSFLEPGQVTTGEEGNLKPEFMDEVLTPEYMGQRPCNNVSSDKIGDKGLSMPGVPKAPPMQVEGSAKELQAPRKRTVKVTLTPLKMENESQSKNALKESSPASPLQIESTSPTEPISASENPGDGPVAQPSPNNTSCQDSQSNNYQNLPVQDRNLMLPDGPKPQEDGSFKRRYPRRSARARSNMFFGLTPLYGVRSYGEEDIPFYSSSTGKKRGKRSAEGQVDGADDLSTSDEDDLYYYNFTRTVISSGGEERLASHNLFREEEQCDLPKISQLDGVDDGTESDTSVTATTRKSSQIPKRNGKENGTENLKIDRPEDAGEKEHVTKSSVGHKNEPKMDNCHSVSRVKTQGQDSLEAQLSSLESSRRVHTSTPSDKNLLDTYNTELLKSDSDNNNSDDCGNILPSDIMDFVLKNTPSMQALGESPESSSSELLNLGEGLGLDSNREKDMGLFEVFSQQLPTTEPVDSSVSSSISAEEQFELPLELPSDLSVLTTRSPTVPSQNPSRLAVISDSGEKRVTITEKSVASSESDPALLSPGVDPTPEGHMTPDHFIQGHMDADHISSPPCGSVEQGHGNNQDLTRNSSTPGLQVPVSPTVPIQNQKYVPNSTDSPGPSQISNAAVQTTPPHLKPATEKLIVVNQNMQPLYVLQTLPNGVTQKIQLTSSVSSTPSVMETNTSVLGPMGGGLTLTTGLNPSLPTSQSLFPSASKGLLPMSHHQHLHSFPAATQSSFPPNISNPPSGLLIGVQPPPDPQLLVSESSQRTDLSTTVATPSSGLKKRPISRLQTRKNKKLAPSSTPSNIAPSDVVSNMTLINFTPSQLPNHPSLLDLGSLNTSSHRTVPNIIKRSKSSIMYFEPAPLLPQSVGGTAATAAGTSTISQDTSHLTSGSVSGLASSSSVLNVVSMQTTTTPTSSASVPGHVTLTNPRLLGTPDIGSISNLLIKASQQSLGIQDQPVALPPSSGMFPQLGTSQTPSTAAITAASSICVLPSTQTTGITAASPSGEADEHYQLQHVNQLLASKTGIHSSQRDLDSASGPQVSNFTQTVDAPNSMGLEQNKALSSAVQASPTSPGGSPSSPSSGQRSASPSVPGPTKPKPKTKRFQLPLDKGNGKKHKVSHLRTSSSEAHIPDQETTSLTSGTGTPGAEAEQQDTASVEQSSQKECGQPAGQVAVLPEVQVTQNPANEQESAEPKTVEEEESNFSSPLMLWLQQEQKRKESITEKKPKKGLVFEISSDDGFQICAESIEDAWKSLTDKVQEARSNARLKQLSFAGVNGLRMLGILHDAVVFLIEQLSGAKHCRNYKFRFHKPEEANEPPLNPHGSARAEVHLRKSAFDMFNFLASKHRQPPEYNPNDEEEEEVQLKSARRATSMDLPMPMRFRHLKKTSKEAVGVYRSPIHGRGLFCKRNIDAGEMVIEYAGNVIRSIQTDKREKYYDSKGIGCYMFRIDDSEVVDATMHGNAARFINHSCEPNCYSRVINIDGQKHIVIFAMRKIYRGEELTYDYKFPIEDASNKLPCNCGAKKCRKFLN

SMILES | Potency | outcome
Nc1ccc(OCCCN2CCC(C(O)(c3ccccc3)c3ccccc3)CC2)cc1 | 60.5 µM (active) | 
O=C(O)c1ccc(OCCCN2CCC(C(O)(c3ccccc3)c3ccccc3)CC2)cc1 |  | inactive; no saturation, 34% inh. at 1mm
NCc1ccc(OCCCN2CCC(C(O)(c3ccccc3)c3ccccc3)CC2)cc1 | 7.6 µM (active) | 
CC(C)(C(=O)O)c1ccc(C(O)CCCN2CCC(C(O)(c3ccccc3)c3ccccc3)CC2)cc1 (centres undefined) |  | inactive; no activity up to 2 mm
FC(F)(F)c1ccc(OCCCN2CCC(=C(c3ccccc3)c3ccccc3)CC2)cc1 |  | inactive; no saturation, 25% inh at 2mm
FC(F)(F)c1ccc(OCCCN2CCC(C(c3ccccc3)c3ccccc3)CC2)cc1 |  | inactive; no saturation, 36% inh at 2mm
N#Cc1ccc(OCCCN2CCC(C(O)(c3ccccc3)C(F)(F)F)CC2)cc1 (centres undefined) | 31 µM (active) | 
CC(C)c1ccc(OCCCN2CCC(=C(c3ccccc3)c3ccccc3)CC2)cc1 |  | inactive; no saturation, 15% inh at 1mm
Cc1ccc(OCCCN2CCC(=C(c3ccccc3)c3ccccc3)CC2)cc1 |  | inactive; no saturation, 25% inh at 2mm
N#Cc1ccc(OCCCN2CCC(C(O)(c3ccccc3)c3ccccc3)CC2)cc1F | 26.5 µM (active) | 
OC(c1ccccc1)(c1ccccc1)C1CCN(CCCOc2ccc(-n3ccnn3)cc2)CC1 | 29 µM (active) | 
FC(F)(F)Oc1ccc(OCCCN2CCC(=C(c3ccccc3)c3ccccc3)CC2)cc1 |  | inactive; no saturation, 12%inh at 2mm
FC(F)(F)Oc1ccc(OCCCN2CCC(C(c3ccccc3)c3ccccc3)CC2)cc1 |  | inactive; no saturation, 12%inh at 2mm
OC(c1ccccc1)(c1ccccc1)C1CCN(CCCOc2ccc(-c3nn[nH]n3)cc2)CC1 |  | inactive; interference with assay at higher dose, inactive up to 100 um
c1ccc(OCCCN2CCC(=C(c3ccccc3)c3ccccc3)CC2)cc1 |  | inactive; no saturation, 42% inh at 2mm
COc1ccccc1C(=O)Nc1ccnn1C1CCN(CC2CCCCC2)CC1 | 42 µM (active) | 
[N-]=[N+]=Nc1ccc(OCCCN2CCC(C(O)(c3ccccc3)c3ccccc3)CC2)cc1 | 58 µM (active) | 
OC(c1ccccc1)(c1ccccc1)C1CCN(CCCOc2ccc(C(F)(F)F)cc2)CC1 | 52 µM (active) | 
N#Cc1ccc(COCCN2CCC(C(O)(c3ccccc3)c3ccccc3)CC2)cc1 |  | inactive; no saturation, 50% inh at 1mm

Source: PubChem BioAssay AID504537 (National Center for Advancing Translational Sciences (NCATS), 2011)
